# Screening data from PubChem BioAssay.
# An excerpt weighted towards active compounds, which were near 2.4% of everything screened.
# D2 PAM-1: potentiates the human D2 dopamine receptor allosterically; AID 624464; potentiation, % (test concentration not listed); DiscoveRx D2 beta-arrestin cells, luminescence, 90 min; 100% = 57 uM dopamine signal; 360,000 compounds, 0.23% hits; P14416; in the data active means potentiation above about 50%
# Target sequence (P14416 whole entry, looked up): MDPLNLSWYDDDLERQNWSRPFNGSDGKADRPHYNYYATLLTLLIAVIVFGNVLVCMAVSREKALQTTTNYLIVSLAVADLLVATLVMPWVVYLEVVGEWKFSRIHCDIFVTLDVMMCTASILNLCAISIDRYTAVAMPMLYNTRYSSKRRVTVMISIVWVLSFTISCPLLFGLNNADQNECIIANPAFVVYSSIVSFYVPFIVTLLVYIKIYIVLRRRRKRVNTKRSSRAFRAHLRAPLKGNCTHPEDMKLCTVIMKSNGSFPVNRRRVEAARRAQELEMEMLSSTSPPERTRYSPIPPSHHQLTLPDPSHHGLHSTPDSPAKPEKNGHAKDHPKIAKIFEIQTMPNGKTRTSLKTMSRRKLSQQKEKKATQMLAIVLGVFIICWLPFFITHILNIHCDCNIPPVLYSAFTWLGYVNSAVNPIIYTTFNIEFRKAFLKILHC
#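 D2 cells co-treated with compound plus 50 nM dopamine (EC20) for 90 min at 37 deg C to detect potentiation. Beta-arrestin recruitment was read as enzyme-fragment luminescence after 1 h at ambient temperature. Full response was set by 57 uM dopamine.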
# D2 ag-1: activates the human D2 dopamine receptor; P14416; 360,000 compounds, 0.084% hits; DiscoveRx PathHunter D2 beta-arrestin, luminescence, 90 min; 100% = 57 uM dopamine signal; activation, % (test concentration not listed); in the data active means activation above about 40%
#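 DiscoveRx PathHunter D2 beta-arrestin cells (2,100/well) attached overnight, then compound-stimulated 90 min at 37 C in HBSS/10 mM HEPES/0.1% Tween-20 buffer; beta-galactosidase complementation read by luminescence after 1 h at ambient temperature. Dopamine 57 uM final (EC100) as control.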
# D2 PAM-2: positively modulates the human D2 dopamine receptor allosterically. P14416. HEK293 T-REx D2, calcium flux, EC20 dopamine potentiation. potentiation, % at 10 µM. 340,000 compounds, 0.34% hits;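 active means potentiation over 3 SD above the plate norm, cut at about 30% in these data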
#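 Tetracycline-induced Hek293 Trex D2 cells, force-coupled to calcium, loaded with no-wash calcium dye. Compound added with 180 s kinetic read for agonism, then EC20 dopamine and a further 180 s read for potentiation.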
# D2 ag-2: D2 dopamine receptor (human) agonism | HEK293 T-REx D2 cells, calcium flux agonist mode | 340,000 compounds, 0.53% hits | activation, % at 2 µM | P14416 | AID 485358;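 active means activation over 3 SD above normal in the single-dose calcium agonist read, cut at about 30% in these data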
#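 Tetracycline-induced HEK293 Trex cells with D2 receptor force-coupled to calcium signaling, plated overnight at 30 C and loaded with no-wash calcium dye. Calcium flux read kinetically for 180 s after compound addition; responses flag agonists.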
# D2 antag: antagonists of human D2 dopamine receptor; inhibition, % at 10 µM; AID 485344; 340,000 compounds, 2% hits; P14416; HEK293 TREx D2 cells, calcium flux, dopamine EC80; in the data active means inhibition above about 30%; inactive means below that, where a call was filed
#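 Calcium flux kinetic readout in an inducible HEK293 TREx D2 line plated overnight at 30 C. After 180 s compound exposure, an EC80 dopamine challenge follows with another 180 s kinetic read to detect antagonism.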
# Numbers stand for hits; – = inactive; · = not tested or not shown.
SMILES,D2 PAM-1,D2 ag-1,D2 PAM-2,D2 ag-2,D2 antag
O=c1cc2c(c(-c3ccccc3)n1Cc1ccccc1)[C@@H](CCO)NC2,·,–,·,·,·
O=C(CN1C(=O)NC(Cc2c[nH]c3ccccc23)C1=O)Nc1cccc(S(=O)(=O)N2CCCCCC2)c1 (configuration not stated),52,–,–,–,–
CCOc1cc(CNc2ccc(O)cc2)ccc1OCc1ccc(Cl)cc1Cl,96.5,44.4,–,–,–
CC(CN1CCN(CCOCCO)CC1)CN1c2ccccc2Sc2ccc(Cl)cc21 (configuration not stated),–,–,·,·,·
Cc1sc(NC(=O)CSc2nc(N)n(CC(=O)c3ccccc3)n2)c(C#N)c1C,–,–,–,32.7,–
CCc1ccc2occ(CC(=O)Nc3ccc(C)c(C)c3)c2c1,·,·,–,–,·
CCOC(=O)c1cc2c(=O)n3ccccc3nc2n(C(C)C)c1=NC(=O)c1cc2ccccc2o1,·,·,–,–,·
Cc1ccc(N2CCN(C(=O)NCc3noc4ccc(C)cc34)CC2)c(C)c1,·,·,–,–,·
Cn1c(=O)[nH]c(=O)c2c1nc(N1CCCCCC1)n2CCN1CCCCCC1,–,–,–,–,40
COc1ccc(NC(=O)C2CC(=O)N(c3cccc(C)c3C)C2)cc1 (configuration not stated),–,–,–,–,31
COc1ccc(N(C(=O)CNC(=O)c2ccco2)C(C(=O)NC2CCCC2)c2ccncc2)cc1 (configuration not stated),–,–,–,–,51.1
COc1ccc(NC(=O)N2CCCC(CCC(=O)N(C)CCc3ccccn3)C2)cc1 (configuration not stated),–,–,–,–,–
COc1ccc(NC(=O)c2cc(-c3ccco3)on2)cc1,–,–,–,–,–
CC1=C(C(=O)OCC2CCCO2)C(c2coc3ccc(Cl)cc3c2=O)C2=C(CCCC2=O)N1 (configuration not stated),–,–,–,–,–
COc1cc(Br)ccc1C1C(C(=O)Nc2ccc(C)cc2C)=C(C)Nc2nnnn21 (configuration not stated),·,·,–,–,·
CCN1C(=O)[C@H]2[C@@H](c3ccc(OC)cc3)N[C@]3(CCCN(CC4CCCCC4)C3=O)[C@H]2C1=O,–,–,·,·,·
Cc1ccc(C(=O)Nc2cccc(C(=O)N/N=C/c3ccc(F)cc3)c2)cc1,–,–,–,–,31.3
Cc1c(C(=O)CN2CCSCC2)c2ccccc2n1C,–,–,–,–,–
CCOc1ccc(OCC)c(NS(=O)(=O)c2cc(-c3cc(C)no3)ccc2C)c1,·,·,·,–,·
COc1ccc2ccccc2c1/C=N/NC(=O)c1ccc([N+](=O)[O-])cc1,–,–,–,–,71
N#Cc1c(Sc2ncc(C(F)(F)F)cc2Cl)nsc1C/C=N\OCc1c(F)cccc1Cl,58,–,–,–,–
Cc1ccc(S(=O)(=O)Cc2ccc(C(=O)NCCCN3CCCC3=O)o2)cc1,–,–,–,–,34
Cc1cc2nc(-c3ccc(NC(=O)C(C)C)cc3)oc2cc1C,–,–,–,–,32
Cc1ccc2nc(SCC(=O)N3c4ccccc4CC3C)c(C)cc2c1 (configuration not stated),–,–,32.0,–,–
CC(C)Sc1n[nH]c2nc3c(c(=O)n12)C1(CCCC1)Cc1ccccc1-3,·,·,–,–,55
SMILES,D2 PAM-1,D2 ag-1,D2 PAM-2,D2 ag-2,D2 antag
CN(C)c1ccc(/C=C(\C#N)C(=O)c2ccccc2)cc1,–,–,–,162.8,–
CC1CCCN(C(=O)CSc2nnc(-c3ccc(S(=O)(=O)N4CCOCC4)cc3)n2C)C1 (configuration not stated),–,–,–,–,–
O=C(CCN1CCCCC1)c1ccc2c(c1)OCCO2,–,–,–,–,–
O=C(Nc1ccc(N2CCOCC2)c(Cl)c1)c1ccc2c(c1)OCCO2,–,–,–,–,31
Cc1ccc2cccc(NC(=O)C(C)Oc3ccc(Cl)cc3Cl)c2n1 (configuration not stated),·,·,–,–,·
COC(=O)CC1Oc2ccccc2-n2cc(-c3ccc(F)cc3)nc21 (configuration not stated),·,·,–,–,·
CC1CCCN(CCOCCSc2ccccc2)C1 (configuration not stated),–,–,–,–,–
Cc1ccc(S(=O)(=O)NC(=O)c2ccc(Br)o2)c(C)c1,–,–,–,–,31.5
Fc1ccccc1NC(=S)N1CCN(c2ccccn2)CC1,–,–,–,–,–
